# From PubChem BioAssay
# Shown are actives, neighbours in structure and some others; about 7.9% of the full set was active somewhere.
# MCF10A rereplic: induces DNA re-replication in MCF 10a normal breast cells; MCF 10A DNA re-replication, Hoechst nuclear intensity, 48 h; Potency, µM (doses to about 46.1 µM), for inactives: top-dose activity, positive = re-replication, actives largely listed as activators; 350,000 tested, 2.9% active; further: % of control where 0% means no effect; nearly all actives have a fitted effect of over 50% in size
# HT1080NT lethal: kills 2HG-producing HT-1080-NT fibrosarcoma cells; Potency, µM (series often up to 46.1 µM), for inactives: at the highest dose activity, negative = less viability, actives largely listed as cytotoxic; 360,000 tested, 1.6% active; HT-1080-NT fibrosarcoma viability, CellTiter-Glo ATP luminescence, 48 h;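 further: NT is the 2HG producing partner of a matched IDH1 knockdown line; 0% = DMSO-treated cells and -100% = media-only wells without cells; nearly all actives have a fitted effect of over 55% in size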
#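 Viability by CellTiter-Glo luminescence after 48 h compound exposure at 37C of HT-1080-NT cells (750/well, RPMI, 5% FBS). % activity scaled between DMSO wells and medium-only wells, then curve-fitted and categorized by curve class.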
# SW480 rereplic: DNA re-replication induction in SW480 cells; Potency, µM (series often up to 46.1 µM), inactives show at the highest dose re-replication activation, actives largely listed as activators; AID 624297; 340,000 tested, 1.8% active; SW480 DNA re-replication, Hoechst DNA content imaging, 48 h; further: % of control where 0% means no effect; nearly all actives have a fitted effect of over 55% in size
#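 250 cells/well; 23 nL cpd via pin tool; 48 hr, 37 C, 5% CO2; Hoechst 40 min; imager read of total nuclear intensity, ex 405/em 500-530 nm.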
# KB-3-1 cytotox: kills parental KB-3-1 adenocarcinoma cells. KB-3-1 viability, CellTiter-Glo ATP luminescence, 72 h. Potency, µM (top dose mostly 46.1 µM), most hits filed as cytotoxic. 400,000 tested, 1.4% active; further: on the % scale 0 is the no-effect control and ±100 the full control effect; nearly all actives have a fitted effect of over 60% in size
#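 Using CellTiter-Glo luminescence, growth of non-resistant KB-3-1 adenocarcinoma cells is assessed 72 h after pin-tool compound addition at 37 °C. Normalized responses across the concentration series yield fitted curves.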
# HT1080 IDH1KD tx: kills HT-1080 cells with IDH1 knockdown. 360,000 tested, 2% active. Potency, µM (titrated, usually from 46.1 µM), without a hit: at the top dose activity, negative = toxicity, usual class: cytotoxic. HT-1080 IDH1 knockdown viability, ATP luminescence, 48 h;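 further: 0% = DMSO wells and -100% = cell-free medium wells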
#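 IDH1KD HT-1080 cells, 750/well, RPMI + 5% FBS; compound pinned after 2 h settling; 48 h, 37 °C; CellTiter-Glo luminescence; % activity normalised to DMSO and no-cell wells; curves fitted, classed by r2 and efficacy.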
# KB-V1 cytotox: KB-V1 MDR subline cytotoxicity; 400,000 tested, 3.4% active; KB-V1 MDR cells viability, CellTiter-Glo, 72 h; Potency, µM (doses to about 46.1 µM), usual class: cytotoxic; further: on the % scale 0 is the no-effect control and ±100 the full control effect; nearly all actives have a fitted effect of over 60% in size
#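 In this primary screen, KB-V1 cells overexpressing P-gp are incubated with library compounds (lowest to highest concentration) for 72 h at 37 degrees C before a luminescent ATP viability read.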
# * marks the source's active call; other numbers are inactive results; i = inactive; ? = inconclusive; nt = not tested or not shown; [ ] = dose if it differs, or a comment. The call rests on the fitted dose curve; in most records, active means well fitted curve in the direction sought with a large enough effect; inconclusive means small, poorly fitted or top-dose-only effect, or another doubt; inactive means no such curve, though single readings can be large; an effect the other way counts as inactive or inconclusive. Potency means the concentration at half of the fitted maximal effect.
SMILES,MCF10A rereplic,HT1080NT lethal,SW480 rereplic,KB-3-1 cytotox,HT1080 IDH1KD tx,KB-V1 cytotox
Cc1[nH]n2c(=O)c3c(nc2c1-c1ccc(Cl)cc1)CCC3,?,-10.5%,-13.1%,8.2µM*,-12.5%,?
O=S(=O)(NCc1ccccc1)c1ccccc1NCCc1ccccc1,7.7%,-0.7%,-60.5%,i,-0.3%,i
CCC(CO)N=C1CC(C)(C)CC(=O)/C1=C(/O)CCCN1C(=O)c2ccccc2C1=O (stereo unspecified),?,10.5%,2.3%[1.84 µM],i,9.2%,i
CCN(CC)CCSc1nnc2c3cc(C)ccc3n(Cc3ccccc3)c2n1,?,16.4µM*,28.7%,i,23.1µM*,i
Cc1cc(N2CCN(C(=O)c3ccoc3)CC2)n2nc(-c3ccccc3)cc2n1,nt,-4.9%,nt,i,-1.9%,i
CC(=O)Nc1ccc(-c2ccnc3c2CC(C)(C(=O)Nc2cccc(C(F)(F)F)c2)O3)cc1 (stereo unspecified),nt,?,nt,i,?,?
COc1ccc(OC)c(NC(=O)C2CC(/C=C/c3ccccc3)=NO2)c1 (stereo unspecified),-4.5%,-1.3%,4.4%,i,0.0%,i
O=C(c1cc2ccccc2cc1O)N1CCCC(C(F)(F)F)C1 (stereo unspecified),?,-6.3%,-0.8%,i,-4.7%,i
O=C(O)c1ccc(C(=O)O)c(C(=O)c2ccc(NC(=O)c3ccccc3)cc2)c1,7.0%,1.4%,-16.8%,i,2.6%,i
CCNc1cccc(S(=O)(=O)N2CCCN(S(=O)(=O)c3ccc4c(c3)OCCO4)CC2)c1,nt,nt,nt,i,nt,i
Cc1nn(Cc2ccc(F)cc2)c(C)c1NC(=O)c1cnn2c1NC(c1cccs1)CC2C(F)(F)F (stereo unspecified),8.7%,-9.5%,2.9%,i,?,20.6µM*
CN(C)c1ccc(/C=N/Nc2nc3ccccc3o2)cc1,11.6%,-16.6%,?,i,?,i
Cc1ccc(S(=O)(=O)CC(=O)Nc2ccc(S(=O)(=O)Nc3ccccn3)cc2)cc1,1.46µM*,4.5%,-50.1%,i,-2.7%,i
NC(=S)NCc1cccnc1,10.6%,18.0%,-6.7%,i,14.9%,i
CCN(CC)S(=O)(=O)c1cc(NC(=O)C(=O)c2c(-c3ccccc3)cc3ccccn23)ccc1C,8.6%,-2.8%,0.8%,i,-19.2%,i
O=c1[nH][nH]c2c1[C@H](c1ccc(F)cc1)O[C@H](CCC(F)(F)F)C2,nt,?,nt,i,?,i
COC(=O)c1c(NC(=O)CC2Nc3ccccc3NC2=O)sc(C)c1C (stereo unspecified),10.3µM*,-3.7%,3.9%,i,-0.7%,?
CC(C)Cn1c(N)c(C(=O)NCCN2CCOCC2)c2nc3ccccc3nc21,-4.9%,4.0%,-0.2%,i,2.6%,23.1µM*
COc1ccc(NC(=O)c2cc(CN3C(=O)c4ccccc4C3=O)ccc2OC)cn1,13.3%,?,-0.4%[9.22 µM],?,20.6µM*,?
Clc1nnc(N/N=C/c2ccccc2)c2ccccc12,18.4µM*,?,?,?,?,?
CC(=O)n1nc(-c2cccc(C)c2)nc1SCC(=O)Nc1ccccc1,20.6%,-0.5%,-2.6%,i,-7.4%,i
CC1(C)Oc2ccc3ccc(=O)oc3c2/C(=C/Nc2cccc(O)c2)C1=O,11.6µM*,?,?,i,?,?
Nc1ncnc2c1c(-c1ccc(Oc3ccccc3)cc1)cn2C1CCCC1,?,23.1µM*,2.2%,i,20.6µM*,?
COc1ccc(C(=O)/C=C/C(=O)N(CC(=O)NC2CCCCC2)Cc2ccccc2OC)c(O)c1,?,?,3.26µM*,?,?,14.6µM*
COc1ccc2[nH]c(=O)c(C(c3nnnn3C(C)(C)C)N(Cc3ccco3)CC3CCCO3)cc2c1 (stereo unspecified),25.5%,-26.6%,7.31µM*,i,?,i
SMILES,MCF10A rereplic,HT1080NT lethal,SW480 rereplic,KB-3-1 cytotox,HT1080 IDH1KD tx,KB-V1 cytotox
CC(C)Oc1ccc(C(=O)CCN2CCOCC2)cc1,?,-22.3%,?,i,-10.1%,?
O=C(Nc1ccc(Cl)c(C(F)(F)F)c1)C1Cc2c(-c3ccc4c(c3)OCO4)ccnc2O1 (stereo unspecified),nt,?,nt,i,20.6µM*,i
N#Cc1cc(O)c(-n2nnc3ccccc32)cc1C#N,15.8%,2.0%,-12.4%,i,-7.9%,i
O=C1NC(c2ccccc2Cl)Nc2ccccc21 (stereo unspecified),?,?,16.4µM*,?,?,?
O=C(NCC(c1ccc2c(c1)OCO2)N1CCOCC1)C(=O)Nc1ccccc1 (stereo unspecified),nt,nt,nt,i,nt,i
O=C(Nc1cccc(Br)c1)c1cc(S(=O)(=O)N2CCOCC2)cs1,?,11.6%,-26.0%,i,11.2%,?
O=[N+]([O-])c1ccc(Sc2ccccn2)nc1,-1.9%,5.5%,-4.9%,i,-15.9%,?
CCCCN(CCCNC(=O)c1cc(Nc2ccc(OC)c(OC)c2)nc2ccccc12)c1ccccc1,nt,nt,nt,i,nt,i
CCOC(=O)CSc1nc(-c2ccc3c(c2)OCO3)ccc1C#N,16.4µM*,?,2.3%,i,-0.3%,?
COc1cc2c(cc1OC)CN(c1nc(CN3CCCCC3)nc3sc4c(c13)CCCC4)CC2,?,4.7%,?,i,2.5%,i
Cc1nc2sccn2c(=O)c1S(=O)(=O)Nc1cccc(Cl)c1C,-1.3%,-1.9%,-6.1%,?,-0.1%,i
O=C(COc1ccccc1C(=O)OCC(=O)N1CCOCC1)Nc1ccc(Br)cc1,nt,0.7%,nt,nt,3.4%,nt
CCOC(=O)c1ccc(S(=O)(=O)Nc2ccc3cn[nH]c3c2)cc1,4.8%,-8.4%,1.3%,?,-27.1%,18.4µM*
COC(=O)c1c[nH]n2c(=O)c(Cc3ccc(F)cc3Cl)c(C)nc12,2.6%,?,-7.8%,i,?,16.4µM*
